Source: PubChem BioAssay
PfM18AAP inh-1: PfM18AAP inhibitors, malaria aminopeptidase, primary screen, biochemical, QFRET, recombinant enzyme; M18 aspartyl aminopeptidase (Plasmodium falciparum 3D7); H-Glu-NHMec fluorogenic cleavage; inhibition, % at 7.35 µM; 1.2% of 290,000 active; AID 1822, 2009;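 active = inhibition above the campaign mean inhibition over all tested compounds plus 3 SD, cut at about 28% in these data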;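 also: 0% = plate median of test compound wells and 100% = 2 mM ZnCl2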
ALR H2O2 inh: inhibitors of human ALR sulfhydryl oxidase, primary screen, biochemical, H2O2 detection, HRP-luminol luminescence, single point. FAD-linked sulfhydryl oxidase ALR (Homo sapiens), P55789. purified ALR, DTT oxidation. inhibition, % (test concentration not listed). 3.8% of 290,000 active. AID 485317, 2010;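 active = mean replicate inhibition above about 79%, with every replicate also reaching it, limit read from the data; inconclusive = only one of the two criteria met; inactive = mean below limit and not every replicate reaching it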
APOBEC3A inh: APOBEC3A ssDNA deaminase inhibitors, primary screen, selectivity assay for APOBEC3G inhibitor project, biochemical, FAM/TAMRA oligo cleavage fluorescence; DNA dC->dU-editing enzyme APOBEC-3A (Homo sapiens), P31941; recombinant A3A, FAM/TAMRA ssDNA deamination fluorescence; inhibition, % at 20 µM; 0.41% of 330,000 active; AID 493011, 2011;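 active = at least 40% inhibition at 20 µM here, with at most 30% in a related deaminase screen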;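 also: plate controls were A3A with DMSO for no effect and wells lacking A3A enzyme for full effect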
A3G deaminase: APOBEC3G DNA deaminase inhibitors, primary screen, biochemical, fluorescence, single-stranded DNA substrate, uHTS; 0.28% of 330,000 active; inhibition, % at 20 µM; recombinant A3G, ssDNA deamination FAM/TAMRA fluorescence;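 active = inhibition of at least 40% at 20 µM, with no more than 30% in the related APOBEC3A deaminase screen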;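 also: plate controls were DMSO wells with A3G for no effect and wells lacking A3G enzyme for full effect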
Target sequence (Q9HC16 whole entry, looked up): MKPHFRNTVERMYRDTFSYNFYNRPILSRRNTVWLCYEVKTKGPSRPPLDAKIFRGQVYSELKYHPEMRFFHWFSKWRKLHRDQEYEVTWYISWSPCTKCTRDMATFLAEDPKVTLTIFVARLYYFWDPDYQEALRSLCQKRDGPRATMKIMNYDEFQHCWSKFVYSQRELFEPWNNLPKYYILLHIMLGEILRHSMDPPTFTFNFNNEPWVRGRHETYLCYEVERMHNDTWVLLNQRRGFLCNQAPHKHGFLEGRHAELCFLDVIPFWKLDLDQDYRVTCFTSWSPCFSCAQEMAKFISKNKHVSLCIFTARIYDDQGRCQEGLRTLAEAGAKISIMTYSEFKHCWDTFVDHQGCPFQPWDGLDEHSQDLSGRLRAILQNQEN
Yeast superoxide: reduction of superoxide in aged yeast, primary screen, HTS; superoxide response (% of plate mean), % at 10 µM; 0.18% of 330,000 active; S. cerevisiae aged cells, superoxide DHE fluorescence; stronger effect = lower value;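 active = superoxide response under a set limit, about three screen SD below normal, cut at about 65% in these data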;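 also: yeast aged for seven days with compound at 30 °C before DHE staining; 100% = average MFI of all compound-treated wells on the plate with controls excluded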
NRP1-CendR mod: modulators of CendR peptide binding to NRP-1, primary screen, biochemical, fluorescence polarization, uHTS; Neuropilin-1 (Homo sapiens), O14786; FAM-RPARPAR peptide binding to NRP-1; inhibition, % at 25 µM; 0.85% of 360,000 active;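 active = inhibition or corrected inhibition above about 18%, plus a signal ratio from 0.5 to 1.5, limit read from the data, passing the limit was not always enough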
PfM18AAP inh-2: PfM18AAP inhibitors, malaria aminopeptidase, confirmation, biochemical, QFRET, recombinant enzyme, triplicate; shares compounds with PfM18AAP inh-1; H-Glu-NHMec fluorogenic cleavage; inhibition, % at 7.35 µM; 28% of 2,400 active;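 active = mean inhibition over replicate wells above the hit cutoff set for the earlier primary screen, cut at about 29% in these data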;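 also: 0% = median of test compound wells and 100% = 2 mM ZnCl2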
CTSL1 counter: cathepsin L1 inhibitors, retest, confirmation, counter-screen for PFM18AAP inhibitor project, biochemical, QFRET, triplicate. 2,400 tested, under 10 active. shares compounds with PfM18AAP inh-1. AID 2178, 2009. inhibition, % at 5.96 µM. purified cathepsin L1, Z-Leu-Arg-MCA fluorescence;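 active = average inhibition across replicates above the hit cutoff set in the earlier primary screen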;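 also: 0% = median of test compound wells and 100% = Z-Phe-Ala-diazomethylketone 1 µM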
* marks the source's active call; other numbers are inactive results; ? = inconclusive; · = no result shown. Shown are actives, neighbours in structure and some others; about 5.2% of the full set was active somewhere.

SMILES | PfM18AAP inh-1 | ALR H2O2 inh | APOBEC3A inh | A3G deaminase | Yeast superoxide | NRP1-CendR mod | PfM18AAP inh-2 | CTSL1 counter
O=C(Cc1ccc(N(CCCl)CCCl)cc1)NC(Cc1ccc(Cl)cc1)C(=O)O (stereo unspecified) | -2.4 | 98.4* | -7.5 | -3.8 | 101.7 | 5.7 | · | ·
CCCCn1c(O)c(C=Nc2c(C)n(C)n(-c3ccccc3)c2=O)c(=O)[nH]c1=O | 4.9 | -2.5 | -7.1 | -10.1 | 95.0 | 3.1 | · | ·
Cc1ccc(Sc2ccc(C=C3C(=O)N(C)C(=O)N(C)C3=O)o2)cc1 | -3.1 | 97.0* | -0.7 | -7.1 | 83.8 | -11.8 | · | ·
CCN1CCN(Cc2cc3c(cc2[N+](=O)[O-])OCO3)CC1 | 47.6* | -20.6 | -4.4 | -3.3 | 100.1 | -3.0 | 5.4 | -1.9
O=c1[nH]sc2cc(F)ccc12 | 57.7* | · | · | · | · | -2.3 | 36.9* | 0.2
O=C(Nc1cccc2ccccc12)N1Cc2ccccc2-n2nncc2C1 | · | · | · | · | · | -0.9 | · | ·
Cc1ccccc1-n1c(O)c(C=Nc2ccc(N(C)C)cc2)c(=O)[nH]c1=O | 45.9* | 92.5* | 0.2 | 2.0 | 100.4 | -18.2 | -56.1 | 6.0
O=c1ccc2cc(O[C@@H]3O[C@@H](CO)[C@H](O)[C@@H](O)[C@@H]3O)c(O)cc2o1 | 32.2* | ? | -5.6 | -10.1 | 105.5 | 7.3 | -9.8 | 6.9
CCN(CC)C(=O)c1ccc(NC(=O)COc2ccc([N+](=O)[O-])cc2Cl)cc1 | -3.1 | -6.9 | 2.0 | -5.3 | 108.6 | 30.6* | · | ·
NS(=O)(=O)c1ccc(N=Nc2c(O)[nH]c(=S)[nH]c2=O)cc1 | 32.2* | -0.5 | -0.8 | -0.6 | 155.9 | -8.9 | 11.2 | 13.6
COc1ccc(C(O)c2cc(OC)ccc2OP(=O)(N(C)C)N(C)C)cc1 (stereo unspecified) | -11.0 | 0.3 | -0.5 | -7.5 | 91.4 | 16.8 | · | ·
COC(=O)C1=C(c2ccc(C(C)=O)cc2)C[C@@H]2CC[C@H]1N2C(=O)N1CCOCC1 | · | -5.0 | -1.3 | -5.2 | 105.3 | 9.9 | · | ·
CN(C)C1C(=O)C(C(N)=O)=C(O)C2(O)C(=O)C3=C(O)c4c(O)cccc4C(C)(O)C3CC12 (stereo unspecified) | 36.1* | -12.3 | · | · | 97.6 | 13.1 | -49.0 | -5.0
CCN(CC)P(=S)(c1c(C)nc2ccccn12)c1c(C)nc2ccccn12 | 31.7* | 3.2 | 0.9 | 14.0 | 87.4 | -0.3 | -14.9 | -0.4
O=C(CN1CCCCC1)c1ccccc1Cl | 3.2 | 0.6 | 1.7 | 3.7 | 77.0 | 4.8 | · | ·
O=C(NC1(C(F)(F)F)Oc2ccccc2O1)N1CCC2(CC1)OCCO2 | 71.2* | -26.4 | 2.8 | 4.4 | 94.5 | 2.8 | 68.2* | -8.6
CCN(CC)CCN1Cc2ccccc2C1=N | -8.8 | 8.8 | 2.5 | -9.4 | 86.5 | 2.8 | · | ·
COC(=O)C1=C(c2ccc(C(C)=O)cc2)C[C@@H]2CC[C@H]1N2C(=O)N1CCC(O)CC1 | · | 4.8 | 1.2 | -5.0 | 102.0 | 29.2* | · | ·
Cc1ccc(NC(=O)[C@@H](NC(=O)N2C[C@H]3C[C@@H](C2)c2cccc(=O)n2C3)C(C)C)cc1 | -12.2 | -7.6 | -1.5 | -1.1 | 101.9 | 0.7 | · | ·
O=c1[nH]c(=O)n(-c2ccc(F)cc2)c(O)c1/C=C1\C=Nc2ccccc21 | 32.0* | 1.0 | -8.8 | -18.9 | 111.1 | -104.2 | 29.4* | -5.0
N#Cc1ccc(NC(=S)N2Cc3ccccc3-n3nncc3C2)cc1 | · | · | · | · | · | -10.9 | · | ·
O=c1c2ccccc2nc(/C=C/c2ccc(O)c(O)c2)n1-c1ccccc1 | 63.2* | -10.1 | 0.2 | -5.9 | 103.7 | -70.9 | 41.3* | -0.1
